Results from the supplement of paper PMC10042075.
Counter-ions that a name gives are not always drawn. ± gives the standard deviation of the averaged measurements.

Each compound was assayed on LASCPC-01 (assay: cell viability relative to DMSO control (fraction); higher = less growth inhibition (more viable cells)). Settings: 2 µM; 72 h.
Experimental: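 High-throughput single-dose screen in the LASCPC-01 NEPC cell line in 384-well plates. Cells were treated with each compound at 2 µM for 72 h, and viability was read by CellTiter-Glo luminescence. Values are normalised to the DMSO control (compound/DMSO) from three replicates; only the 5-HT-related subset of the 7315-compound library is given.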

How did the cell viability turn out when CN1CCC(=C2c3ccccc3CCc3sccc32)CC1 [Pizotifen] was run?
The cell viability was 0.586.

Fc1ccc([C@@H]2CCNC[C@H]2COc2ccc3c(c2)OCO3)cc1 [Paroxetine HCl] was tested. Which cell viability did it give?
Its cell viability is 1.02.

For O=C1CCc2ccc(OCCCCN3CCN(c4cccc(Cl)c4Cl)CC3)cc2N1 [Aripiprazole], which cell viability is on record?
Its cell viability is 1.05.

With CN1CC2c3ccccc3Oc3ccc(Cl)cc3C2C1 (stereo not given) [Asenapine] as the compound, how does the cell viability read?
Its cell viability is 0.974.

CN(C)[C@@H](CCOc1cccc2ccccc12)c1ccccc1 [Dapoxetine HCl] was tested. Which cell viability did it give?
Its cell viability is 1.03.

COc1cc(N)c(Cl)cc1C(=O)OCCN1CCCCC1 was tested. Which cell viability did it give?
Its cell viability is 0.718.

For Cc1cnc(CNCC2(F)CCN(C(=O)c3ccc(F)c(Cl)c3)CC2)nc1, which cell viability is on record?
The cell viability was 0.989.

With NC(N)=NC(N)=Nc1cccc(Cl)c1 [1-(m-Chlorophenyl)-biguanide hydrochloride] as the compound, how does the cell viability read?
The cell viability was 1.03.

Which cell viability does the source give for Cc1cc2c(cc1Cl)N(C(=O)Nc1ccc(Oc3cccnc3C)nc1)CC2 here?
Its cell viability is 0.0538.

For COc1cc(/C=C/C(=O)NCCn2c(C(F)(F)F)cc3ccccc32)cc(OC)c1OC, which cell viability is on record?
Its cell viability is 0.968.

With Cc1ccc(Sc2ccccc2N2CCNCC2)c(C)c1 [Vortioxetine] as the compound, how does the cell viability read?
Its cell viability is 0.666.

For Cc1ccc(C(=O)Oc2ccc(C(CN(C)C)C3(O)CCCCC3)cc2)cc1 (stereo not given) [Ansofaxine hydrochloride], which cell viability is on record?
The cell viability was 0.931.

Which cell viability does the source give for Cc1cc2c(cc1Cl)N(C(=O)Nc1cccc3ncccc13)CC2 here?
Its cell viability is 0.693.

With Cc1nc2sccn2c(=O)c1CCN1CCC(=C(c2ccc(F)cc2)c2ccc(F)cc2)CC1 [Ritanserin] as the compound, how does the cell viability read?
Its cell viability is 0.989.

With CN(C)CCCc1cc(C(=O)Nc2ccc(-c3ccncc3)cc2)ccc1O as the compound, how does the cell viability read?
The cell viability was 0.993.

How did the cell viability turn out when CN1CCC[C@@H]1Cc1c[nH]c2ccc(CCS(=O)(=O)c3ccccc3)cc12 [Eletriptan hydrobromide] was run?
The cell viability was 1.21.

CC1(C)C(=O)N(CCN2CCC(C(=O)c3ccc(F)cc3)CC2)c2ccccc21 [LY-310,762 hydrochloride] was tested. Which cell viability did it give?
Its cell viability is 0.89.

How did the cell viability turn out when CC1(C)C(=O)N(CCN2CCC(C(=O)c3ccc(F)cc3)CC2)c2ccccc21 was run?
Its cell viability is 0.991.

Which cell viability does the source give for N#Cc1cc(CN2CCC(Nc3ncnc4sc(Cl)cc34)CC2)ccc1F here?
Its cell viability is 0.875.

Which cell viability does the source give for Cn1ccc2cc3c(cc21)CCN3C(=O)Nc1cccnc1 here?
Its cell viability is 1.06.

N[C@@H]1CC[C@@H](c2ccc(Cl)c(Cl)c2)c2ccccc21 [Dasotraline hydrochloride] was tested. Which cell viability did it give?
Its cell viability is 1.13.

Cn1cc(C(=O)[C@@H]2CCc3[nH]cnc3C2)c2ccccc21 [Ramosetron] was tested. Which cell viability did it give?
Its cell viability is 1.08.

With CCN(CC)CCOC(=O)c1cc(Cl)c(N)cc1OC [SDZ-205,557 hydrochloride] as the compound, how does the cell viability read?
Its cell viability is 1.06.

With O=C(c1ccc(F)cc1)C1CCN(CCn2c(=O)[nH]c3ccccc3c2=O)CC1 [Ketanserin] as the compound, how does the cell viability read?
Its cell viability is 0.968.

With CN(C)CC[C@@H](c1ccc(Cl)cc1)c1ccccn1 [Dexchlorpheniramine Maleate] as the compound, how does the cell viability read?
The cell viability was 0.891.

How did the cell viability turn out when CN(C)CC(c1ccc(O)cc1)C1(O)CCCCC1 (stereo not given) [Desvenlafaxine] was run?
The cell viability was 1.

How did the cell viability turn out when CN(C)CCC=C1c2ccccc2C=Cc2ccccc21 [Cyclobenzaprine hydrochloride] was run?
Its cell viability is 0.947.

How did the cell viability turn out when CN(C)CCCN1c2ccccc2CCc2ccc(Cl)cc21 [Clomipramine HCl] was run?
Its cell viability is 0.826.

Which cell viability does the source give for O=c1ccc2ccc(OCCCCN3CCN(c4cccc5sccc45)CC3)cc2[nH]1 [Brexpiprazole] here?
Its cell viability is 1.01.

With CNc1nn2c(C)c(N(C)C)c(C)nc2c1S(=O)(=O)c1ccccc1 as the compound, how does the cell viability read?
The cell viability was 0.978.

How did the cell viability turn out when C=C1C(=O)O[C@H]2[C@H]1CC/C(C)=C/CC[C@@]1(C)O[C@@H]21 [Parthenolide] was run?
The cell viability was 0.323.

How did the cell viability turn out when Cn1ccc2cc(NC(=O)Nc3cccnc3)ccc21 was run?
Its cell viability is 1.03.

Which cell viability does the source give for Cc1cc(-c2ccccc2)nnc1NCCN1CCOCC1 [Minaprine dihydrochloride] here?
Its cell viability is 1.

How did the cell viability turn out when COCCCC/C(=N\OCCN)c1ccc(C(F)(F)F)cc1 [Fluvoxamine maleate] was run?
The cell viability was 1.07 ± 0.028.

For O=C1Cc2cc(CCN3CCN(c4nsc5ccccc45)CC3)c(Cl)cc2N1 [Ziprasidone], which cell viability is on record?
Its cell viability is 0.987.

CC(C)(C)c1ccc(CN2CCN(C(c3ccccc3)c3ccc(Cl)cc3)CC2)cc1 (stereo not given) [Buclizine HCl] was tested. Which cell viability did it give?
Its cell viability is 0.896.

Which cell viability does the source give for CSc1ccc2c(c1)C(N1CCN(C)CC1)Cc1ccccc1S2 (stereo not given) [Methiothepin mesylate] here?
The cell viability was 1.03.

How did the cell viability turn out when CCc1nn(CCCN2CCN(c3cccc(Cl)c3)CC2)c(=O)n1CCOc1ccccc1 [Nefazodone hydrochloride] was run?
Its cell viability is 1.03.

How did the cell viability turn out when O=c1c(-c2ccc(O)cc2)coc2c([C@@H]3O[C@H](CO)[C@@H](O)[C@H](O)[C@H]3O)c(O)ccc12 [Puerarin] was run?
The cell viability was 0.989.

COc1ccc2cc(Br)ccc2c1 [2-Bromo-6-methoxynaphthalene] was tested. Which cell viability did it give?
Its cell viability is 0.899.
